Test [1] can be described thus: antimalarial activity against Dd2 strain (AID 2302;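 active = growth inhibition above 50% at the single 2 µM test dose, taken to imply half-maximal potency below 2 µM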;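 also: 0% = DMSO untreated growth and 100% = chloroquine plus artemisinin killed control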). Conditions: P. falciparum Dd2 in RBCs, LDH growth readout, 72 h; at 2 µM; hits give high values.
Test [2] can be described thus: HepG2 cytotoxicity, primary screen, cytotoxicity control for P. falciparum antimalarial project, cell-based, ATP luminescence (AID 2303;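 active = inhibition above 50%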;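 also: 0% = DMSO wells and 100% = digitonin-killed cells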). Conditions: HepG2 viability, 24-48 h, at 10 µM, hits give high values.
For test [3], the target named is L-lactate dehydrogenase (Plasmodium falciparum (isolate CDC / Honduras)) (UniProt Q27743). As to the kind of experiment: PfLDH activity inhibition – cell lysate, 3D7 strain, counter-screen for P. falciparum growth inhibition project (AID 2304).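 Also: 0% = vehicle and 100% = reference inhibitor.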 Conditions: P. falciparum 3D7 crude extract, LDH APAD/NBT absorbance; at 2 µM; hits give high values. For orientation: Counterscreens check selectivity or assay interference.

Test [4] can be described thus: inhibition of 3D7 malaria parasite growth – strain 3D7 (AID 2306).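 Also: 0% = DMSO wells and 100% = chloroquine plus artemisinin control wells.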 Conditions: P. falciparum 3D7 erythrocytic growth, LDH absorbance, 72 h; at 2 µM; hits give high values.
Test [5] deals with Calcium-dependent protein kinase 1 (Plasmodium falciparum (isolate 3D7)) (UniProt P62344). As to the kind of experiment: PfCDPK1 kinase inhibitors, biochemical, TCAMS library (AID 1159585; cut-off not given, nearly all actives have IC50 up to about 0.98 µM;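 also: inhibitors leave more ATP so luminescence rises with inhibition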). Conditions: recombinant PfCDPK1, Kinase-Glo ATP depletion luminescence.
Test [6] deals with Plasmodium falciparum protein kinase 6 (PK6, PF3D7_1337100) (UniProt Q8IDW1). As to the kind of experiment: PfPK6 kinase inhibitors, biochemical, TCAMS library (AID 1159586). Conditions: recombinant PfPK6, Kinase-Glo ATP depletion luminescence.
Test [7] concerns the target Protein kinase 7 (PK7), Plasmodium falciparum 3D7 (PF3D7_0213400) (UniProt Q7YTF7). As to the kind of experiment: inhibition of Plasmodium PK7 catalytic activity – biochemical, TCAMS antimalarial set, Kinase-Glo luminescence (AID 1159587). Conditions: recombinant PfPK7, Kinase-Glo ATP depletion luminescence. On the technique in general: Kinase-Glo measures the ATP left after a reaction by luminescence.

The target in test [8] is Calcium-dependent protein kinase 4 (Plasmodium falciparum (isolate 3D7)) (UniProt Q8IBS5). As to the kind of experiment: PfCDPK4 kinase inhibitors, biochemical, TCAMS library (AID 1159588; cut-off not given, nearly all actives have IC50 up to about 0.91 µM). Conditions: recombinant PfCDPK4, Kinase-Glo ATP depletion luminescence.

Unmarked numbers belong to inactive results. For some of these results: Potency and affinity values are given separately. Calls of active or inactive are those of the source. Unless noted, no rule for the calls is given here.

Plasmodium falciparum protein kinase 6 (PK6, PF3D7_1337100), sequence (Q8IDW1 1-305): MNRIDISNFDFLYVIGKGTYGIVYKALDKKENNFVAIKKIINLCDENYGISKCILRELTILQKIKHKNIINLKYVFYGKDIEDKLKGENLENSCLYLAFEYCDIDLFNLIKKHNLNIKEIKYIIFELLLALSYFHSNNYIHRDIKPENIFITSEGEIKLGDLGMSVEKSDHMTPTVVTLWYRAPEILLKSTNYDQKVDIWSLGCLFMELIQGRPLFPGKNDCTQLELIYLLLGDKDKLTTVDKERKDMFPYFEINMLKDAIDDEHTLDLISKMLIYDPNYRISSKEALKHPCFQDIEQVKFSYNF
Calcium-dependent protein kinase 4 (Plasmodium falciparum (isolate 3D7)), sequence (Q8IBS5 whole entry, looked up): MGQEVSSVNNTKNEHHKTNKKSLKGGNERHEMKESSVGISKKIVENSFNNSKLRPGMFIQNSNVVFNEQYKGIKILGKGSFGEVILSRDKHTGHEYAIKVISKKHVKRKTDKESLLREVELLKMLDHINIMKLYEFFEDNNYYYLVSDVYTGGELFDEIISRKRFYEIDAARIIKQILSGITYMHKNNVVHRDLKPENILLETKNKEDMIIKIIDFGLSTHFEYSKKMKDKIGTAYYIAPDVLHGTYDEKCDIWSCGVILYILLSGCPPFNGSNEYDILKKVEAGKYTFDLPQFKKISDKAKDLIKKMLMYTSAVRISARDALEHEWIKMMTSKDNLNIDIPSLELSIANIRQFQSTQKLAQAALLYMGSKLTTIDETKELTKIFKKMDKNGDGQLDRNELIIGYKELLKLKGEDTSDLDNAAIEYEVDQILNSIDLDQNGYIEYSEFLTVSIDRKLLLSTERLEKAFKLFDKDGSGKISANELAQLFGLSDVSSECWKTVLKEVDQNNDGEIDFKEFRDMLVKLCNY
L-lactate dehydrogenase (Plasmodium falciparum (isolate CDC / Honduras)), sequence (Q27743 whole entry, looked up): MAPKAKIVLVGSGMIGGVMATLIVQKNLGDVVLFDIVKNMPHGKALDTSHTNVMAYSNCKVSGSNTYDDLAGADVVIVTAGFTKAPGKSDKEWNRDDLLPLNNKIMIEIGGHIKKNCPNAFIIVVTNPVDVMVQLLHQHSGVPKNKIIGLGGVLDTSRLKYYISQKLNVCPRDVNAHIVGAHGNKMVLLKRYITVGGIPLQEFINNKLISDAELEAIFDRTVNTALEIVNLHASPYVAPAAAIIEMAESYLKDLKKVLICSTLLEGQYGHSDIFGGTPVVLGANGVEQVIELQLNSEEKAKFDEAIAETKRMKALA
Calcium-dependent protein kinase 1 (Plasmodium falciparum (isolate 3D7)), sequence (P62344 whole entry, looked up): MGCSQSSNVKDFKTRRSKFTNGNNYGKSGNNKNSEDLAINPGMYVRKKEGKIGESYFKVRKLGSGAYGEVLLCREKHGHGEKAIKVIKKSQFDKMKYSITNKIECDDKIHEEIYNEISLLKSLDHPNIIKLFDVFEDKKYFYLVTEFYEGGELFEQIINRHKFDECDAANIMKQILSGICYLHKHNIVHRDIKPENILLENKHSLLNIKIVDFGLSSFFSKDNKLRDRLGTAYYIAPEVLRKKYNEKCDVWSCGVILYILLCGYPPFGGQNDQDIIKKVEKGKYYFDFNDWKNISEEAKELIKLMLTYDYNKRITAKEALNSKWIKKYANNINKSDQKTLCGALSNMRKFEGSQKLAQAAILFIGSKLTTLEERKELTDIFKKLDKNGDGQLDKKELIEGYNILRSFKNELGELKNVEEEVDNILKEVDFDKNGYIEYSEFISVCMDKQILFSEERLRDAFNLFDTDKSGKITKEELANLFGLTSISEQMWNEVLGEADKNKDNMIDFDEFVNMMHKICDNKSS
Protein kinase 7 (PK7), Plasmodium falciparum 3D7 (PF3D7_0213400), sequence (Q7YTF7 1-343): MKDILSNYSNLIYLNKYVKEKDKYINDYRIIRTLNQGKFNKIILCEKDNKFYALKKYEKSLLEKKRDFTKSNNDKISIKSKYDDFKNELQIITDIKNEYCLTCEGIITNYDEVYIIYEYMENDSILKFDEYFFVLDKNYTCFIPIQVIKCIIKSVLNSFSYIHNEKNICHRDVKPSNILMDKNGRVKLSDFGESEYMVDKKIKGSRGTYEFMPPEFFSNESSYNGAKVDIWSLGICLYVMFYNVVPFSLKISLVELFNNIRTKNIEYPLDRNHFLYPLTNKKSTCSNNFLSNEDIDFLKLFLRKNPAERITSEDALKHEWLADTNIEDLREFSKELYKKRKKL

Usually inhibition stands for the change of the read-out against control, counted positive when it falls. For `C=C1N(C)c2cc([N+](=O)[O-])c(N)cc2C1(C)C`, the growth inhibition in test [1] is 83% (active); in test [4], 98% (active). Moreover, the inhibition in test [2] is 22%; in test [3], -2%. Also, the outcome in test [5], in test [6], in test [7] and in test [8] was inactive.

As to `Cn1nc(-c2ccc(CNC3CCc4ccccc43)cc2)c2cnc(NCCCN3CCCC3)nc21` (stereo not given), the growth inhibition in test [1] was 22%; in test [4], 92% (active). Also, the values for the inhibition in test [2] and in test [3] were 27% and -4%, respectively. The result in test [5], in test [6], in test [7] and in test [8] was inactive.

On to `CN(C)Cc1ccc(-c2cc3ncnc(Nc4ccc(OCc5cccc(F)c5)c(Cl)c4)c3s2)[nH]1`, for which the growth inhibition in test [1] is 87% (active); in test [4], 99% (active). Further, the inhibition in test [2] was 53% (active); in test [3], 6%. Further, the result in test [5], in test [6], in test [7] and in test [8] was inactive.

`CC(=O)Nc1cccc(C(=O)Nc2cccc(-c3ccc(-c4nc5ccc(F)cc5[nH]4)s3)c2)c1`: the growth inhibition in test [1] is 30%; in test [4], 94% (active). For the same compound, the results for the inhibition in test [2] and in test [3] were 88% (active) and -1%, respectively. For the same compound, the result in test [5], in test [6], in test [7] and in test [8] was inactive.

On to `NC(N)=NCCN(Cc1ccccc1)c1ccccc1`, for which the values for the growth inhibition in test [1] and in test [4] were 98% (active) and 100% (active), respectively. Also, the inhibition in test [2] is 8%; in test [3], 3%. Further, the result in test [5], in test [6], in test [7] and in test [8] was inactive.

Consider `COc1cccc(C2CCCN(CCCCNC(=O)c3ccc(NC(=O)c4ccc(Cl)cc4)cc3)C2)c1` (stereo not given), for which the growth inhibition is 6% in test [1] and 95% (active) in test [4]. Further, the inhibition in test [2] is 24%; in test [3], -2%. Moreover, the outcome in test [5], in test [6], in test [7] and in test [8] was inactive.

On to `CC(=O)Nc1nc(C(=O)Nc2ccc(-c3ccc(-c4nc5c(C)cccc5[nH]4)cc3)cc2)cs1`, for which the figures for the growth inhibition in test [1] and in test [4] were 53% (active) and 101% (active), respectively. Besides, the values for the inhibition in test [2] and in test [3] were 42% and -1%, respectively. The result in test [5], in test [6], in test [7] and in test [8] was inactive.

Regarding `COc1ccc2nccc(N3CCC(SCCNCc4cc5c(cn4)OCCO5)C3)c2n1` (stereo not given), the growth inhibition was 100% (active) in test [1] and 101% (active) in test [4]. In addition, the inhibition in test [2] is 30%; in test [3], 2%. Besides, the outcome in test [5], in test [6], in test [7] and in test [8] was inactive.

As to `CN(C)CCNc1nccc(N2CCc3ncnc(Nc4ccc(OCc5cccc(F)c5)c(Cl)c4)c3C2)n1`, the growth inhibition in test [1] is 97% (active); in test [4] it was 100% (active). Also, the results for the inhibition in test [2] and in test [3] were 65% (active) and 6%, respectively. Further, the outcome in test [5], in test [6], in test [7] and in test [8] was inactive.

Take `FC(F)(F)COc1ccc(CCNCCCCNCCc2ccc(OCC(F)(F)F)c3ccccc23)c2ccccc12`: the growth inhibition is 70% (active) in test [1] and 99% (active) in test [4]. For the same compound, the values for the inhibition in test [2] and in test [3] were 100% (active) and 4%, respectively. Further, the result in test [5], in test [6], in test [7] and in test [8] was inactive.

As for `O=C(/C=C/c1ccc(Cl)c(Cl)c1)NCCCCCN1CCCC(C(=O)Nc2ccc(Cl)c(Cl)c2)C1` (stereo not given), the growth inhibition in test [1] is 11%; in test [4] it was 100% (active). The inhibition in test [2] was 53% (active); in test [3] it was -1%. The result in test [5], in test [6], in test [7] and in test [8] was inactive.

In the case of `CN1CCC(Oc2cc(CN3CC[C@H](NC(=O)c4ccc(Cl)c(Cl)c4)C3)ccc2I)C1` (stereo not given in full), the growth inhibition was 24% in test [1] and 97% (active) in test [4]. In addition, the inhibition in test [2] was 68% (active); in test [3], 1%. Moreover, the outcome in test [5], in test [6], in test [7] and in test [8] was inactive.

On to `N/C(=N\c1cccc(Cc2ccc([N+](=O)[O-])cc2)n1)Nc1ccccc1`, for which the results for the growth inhibition in test [1] and in test [4] were 19% and 96% (active), respectively. Also, the inhibition is 28% in test [2] and 4% in test [3]. Besides, the result in test [5], in test [6], in test [7] and in test [8] was inactive.

As for `CCN(CC)C(=NCCCCCCN=C(/N=C(\N)c1ccc(Cl)cc1)N(CC)CC)/N=C(\N)c1ccc(Cl)cc1`, the growth inhibition in test [1] was 99% (active); in test [4] it was 97% (active). The inhibition in test [2] and in test [3] was 1% throughout. The result in test [5], in test [6], in test [7] and in test [8] was inactive.

As to `N=C(N)c1ccc(C=CC(=O)NCC(O)CNC(=O)C=Cc2ccc(C(=N)N)cc2)cc1` (stereo not given), the growth inhibition in test [1] was 80% (active); in test [4] it was 90% (active). The inhibition in test [2] is -14%; in test [3], -1%. Moreover, the outcome in test [5], in test [6], in test [7] and in test [8] was inactive.

Consider `CC(Cc1ccc(NC(=O)COc2ccc(CC(C)NCCc3cccc(Cl)c3)cc2)cc1)NCCc1cccc(Cl)c1` (stereo not given), for which the values for the growth inhibition in test [1] and in test [4] were 98% (active) and 105% (active), respectively. In addition, the inhibition in test [2] was 100% (active); in test [3], 4%. The outcome in test [5], in test [6], in test [7] and in test [8] was inactive.

`CCCNc1ccc2nccc(CCN3CCC(NCc4ccc5c(n4)NC(=O)CS5)CC3)c2n1`: the growth inhibition in test [1] was -1%; in test [4] it was 103% (active). The inhibition was 24% in test [2] and -1% in test [3]. Moreover, the outcome in test [5], in test [6], in test [7] and in test [8] was inactive.

With `Nc1oc2c(CN3CCCCCC3)c(O)ccc2c(=O)c1-c1nc2ccccc2s1`, the growth inhibition in test [1] was 99% (active); in test [4], 100% (active). Further, the figures for the inhibition in test [2] and in test [3] were 12% and 4%, respectively. Besides, the result in test [5], in test [6], in test [7] and in test [8] was inactive.

Regarding `CC(=O)N[C@H](C(=O)Nc1ccc(-c2ccc(-c3nc4ccc(C(F)(F)F)cc4[nH]3)s2)cc1)C(C)C`, the growth inhibition is 61% (active) in test [1] and 88% (active) in test [4]. The results for the inhibition in test [2] and in test [3] were 42% and 2%, respectively. Moreover, the result in test [5], in test [6], in test [7] and in test [8] was inactive.

On to `O=C1C(c2ccccc2)=C(Nc2cccc([N+](=O)[O-])c2)c2ccccc21`, for which the growth inhibition in test [1] and in test [4] was 88% (active) in each case. For the same compound, the inhibition in test [2] is -3%; in test [3] it was 1%. In addition, the outcome in test [5], in test [6], in test [7] and in test [8] was inactive.
